Measurements from ChEMBL document CHEMBL3433997, “St. Jude Leishmania screening dataset” (2016).

Columns and labels:
Assay type in all cases: functional
[1] = target: Solute carrier family 2, facilitated glucose transporter member 1 (Homo sapiens) (UniProt P11166); experiment: ST_JUDE_LEISH: Cytotoxicity at 2uM final concentration against transgenic Leishmania Mexicana promastigotes LmGLUT1 that are glucose transport deficient and complemented with the human glucose transporter GLUT1. Activity is measured by DNA content using SYBR green in vitro
Sequence of Solute carrier family 2, facilitated glucose transporter member 1 (Homo sapiens) (P11166 whole entry): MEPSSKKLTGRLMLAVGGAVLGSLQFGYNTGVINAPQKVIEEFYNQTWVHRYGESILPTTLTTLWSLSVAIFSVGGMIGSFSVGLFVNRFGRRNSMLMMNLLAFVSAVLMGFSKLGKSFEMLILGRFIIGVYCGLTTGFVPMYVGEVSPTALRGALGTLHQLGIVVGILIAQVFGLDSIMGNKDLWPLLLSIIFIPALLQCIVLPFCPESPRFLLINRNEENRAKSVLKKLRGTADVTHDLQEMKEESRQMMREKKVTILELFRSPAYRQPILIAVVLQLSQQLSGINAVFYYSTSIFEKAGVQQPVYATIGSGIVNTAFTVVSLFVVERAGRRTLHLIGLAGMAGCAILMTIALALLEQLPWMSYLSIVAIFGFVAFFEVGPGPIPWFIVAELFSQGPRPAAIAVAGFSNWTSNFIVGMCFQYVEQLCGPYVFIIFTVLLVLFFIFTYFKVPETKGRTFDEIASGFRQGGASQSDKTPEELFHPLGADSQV

[2] = target: Hexose transporter 1 (Plasmodium falciparum) (UniProt O97467); experiment: ST_JUDE_LEISH: Cytotoxicity at 2uM final concentration against transgenic Leishmania Mexicana promastigotes LmPfHT that are glucose transport deficient and complemented with the Plasmodium falciparum hexose transporter. Activity is measured by DNA content using SYBR green in vitro
[3] = target: Glucose transporter (Leishmania mexicana) (UniProt O61059); experiment: ST_JUDE_LEISH: Cytotoxicity at 2uM final concentration against transgenic Leishmania Mexicana promastigotes LmGT2 that are glucose transport deficient and complemented with the L. Mexicana glucose transporter 2. Activity is measured by DNA content using SYBR green in vitro

SMILES | inhibition [1] [%] | inhibition [2] [%] | inhibition [3] [%]
Cc1cccc2nc(-c3cccc(-c4cccc(CNCc5ccccc5)c4)c3)[nH]c12 | 1.86 | 0.34 | 0.66
CN1CCC(NC(=O)c2cccc(Nc3cc(Nc4cccc(Br)c4)ncn3)c2)CC1 | 4.2 | 3.45 | 2.65
Cc1ccc(-c2nc(Nc3ccncc3)c3ccccc3n2)s1 | 5.34 | 3.16 | 0.88
CC(C)(C)c1ccc(CN2CCC(CNC(=O)c3cc(-c4cccc(F)c4)cs3)C2)cc1 (configuration not stated) | 4.3 | 4.53 | 4.16
O=C(Nc1ccc(Cl)cc1F)N[C@H]1CCN(CCCCCNC(=O)C2CC2c2ccc(Cl)c(Cl)c2)C1 (some centres not stated) | 8.35 | 8.26 | 8.63
O=C(Nc1cccc(OCc2ccccc2)c1)c1ccc(CN2CCC(Cc3ccccc3)CC2)cc1 | -0.83 | -1.67 | -0.42
CCc1cc(NC2CCN(C)CC2)nc(Nc2cccc(OC)c2)n1 | 15 | 10 | 6.53
CC(CC1CCCCC1)NCc1ccccc1OCCC(=O)N1CCCC1C(N)=O (configuration not stated) | 3.79 | 3.8 | 0.2
O=C(NCCCCN1CCC(c2ccc3c(c2OC(=O)c2ccc(NC(=O)c4ccc(Cl)cc4)cc2)CCCC3)CC1)c1ccc(NC(=O)c2ccc(Cl)cc2)cc1 | 3.25 | 0.15 | 3.18
COc1ccc(-c2nc(NC(=O)COc3ccc(C(C)=O)cc3)sc2C)cc1 | 2.62 | 2.48 | 2.69
CN(C)c1ccc(N2C(N)=NC(N)=NC23CCCC3)cc1 | -0.69 | -0.9 | -3.85
O=C(Nc1ccc(N2CCCCC2)c(Cl)c1)c1ccc(Br)o1 | 1.4 | 2.17 | 2.35
O=C(NC1CCCCC1)N(Cc1ccc(-c2cccc(CNCc3ccc4c(c3)OCO4)c2)cc1)C1CCN(Cc2ccccc2)CC1 | 2.19 | 1.74 | 0.81
Cc1cccc(CN2CCCN(Cc3ccc(C(=O)Nc4ccc(Cl)cc4)cc3)CC2)c1 | 11.2 | 11.3 | 7.83
Cc1cc(=NN=Cc2ccccc2Cl)c2cc(C(F)(F)F)ccc2[nH]1 | -0.33 | -0.65 | 1.27
C=CCN(c1ccc(OC)cc1)S(=O)(=O)c1ccc(Cl)c(C(=O)Nc2cccc(C#N)c2)c1 | -1.28 | 4.89 | 4.17
COc1cc(CCCOc2c(N)nc(N)nc2N)cc(OC)c1OC | 4.82 | 3.75 | 3.79
O=C(Nc1cccc(C2=NCCCN2)c1)Nc1cccc(C2=NCCCN2)c1 | 2.31 | 1.94 | 0.46
CCC(C)C(COC(=O)c1cc(OC)c(OC)c(OC)c1)N(C)CCN(C)C(COC(=O)c1cc(OC)c(OC)c(OC)c1)C(C)CC (configuration not stated) | 1.76 | 1.28 | -0.47
CCOC(=O)c1ccc(NC(=O)NCCCC2CCCN(CCCCCNC(=O)/C=C/c3ccc(Cl)c(Cl)c3)C2)cc1 (configuration not stated) | 1.46 | 1.66 | 0.52
Clc1cc(Cl)c2cc(CNCCCNc3ccc4ccccc4n3)[nH]c2c1 | 0.53 | 0.95 | 1
Cn1cc(C2CCN(CCCCCNC(=O)/C=C/c3ccc(Cl)c(Cl)c3)CC2)c2cc(O)ccc21 | 1.48 | 2.56 | 1.47
CCCCSc1c(CNCCCCCCNCc2ccc3ccccc3c2SCCCC)ccc2ccccc12 | 10.7 | 5.83 | 0.58
Nc1nc(F)nc2nc[nH]c12 | 29.6 | 29.2 | 22
O=C(Nc1cc(Cl)ccc1O)c1ccc(Oc2ccc(C(=O)Nc3cc(Cl)ccc3O)cc2)cc1 | -1.36 | -1.96 | -1

SMILES | inhibition [1] [%] | inhibition [2] [%] | inhibition [3] [%]
COc1ccc2nccc(NC(=O)N3CCC(NCc4cc5c(F)ccc(F)c5[nH]4)CC3)c2n1 | 16.9 | 19.2 | 22.6
CN1CCC(NCc2cccc(-c3ccc(S(=O)(=O)NCCc4ccccn4)c(F)c3)c2)CC1 | 1.22 | 0.03 | 0.94
CCCNCc1ccc(-c2ccc(CN(Cc3cnc(C)cn3)C(=O)c3nn(-c4ccccc4)nc3C)cc2)nc1 | 2.69 | 0.9 | -6.47
CCCc1cc2c3c(N)nc(N)nc3ccc2n1CC | 6.73 | 8.39 | 4.29
O=C1CC(C(=O)O)CC(=O)N1 | -3.7 | -2.75 | -0.61
N#Cc1ccc(-c2ccc(C(=O)NCCCCN3CCC(c4ccc5c(c4OCc4ccncc4)CCCC5)CC3)cc2)cc1 | 0.21 | 3.1 | 1.26
COc1ccc(OCC(=O)Nc2nc(-c3ccc(OC)cc3)c(C)s2)cc1 | 1.08 | 0.94 | -1.09
N#Cc1ccc(C(=O)Nc2ccc(Cl)c(N3CCN(CCc4ccccc4)CC3)c2)cc1 | 8.77 | 7.95 | 7.85
Oc1cccc2c1CC(NCc1ccccc1)CC2 (configuration not stated) | 1.86 | 1.22 | 2.32
COc1ccc(C2CC(c3cccs3)=NN2C(=O)CNc2cccc(C#N)c2)cc1OC (configuration not stated) | 7.28 | 14.4 | 2.41
Cc1ccc(C2(C)CC(C)(C)N(C(=O)COc3ccc4ccccc4c3)c3ccccc32)cc1 (configuration not stated) | -1.77 | -1.69 | 1.03
N#CN1CC[C@@H](OC(=O)N[C@@H]2C[C@H]2c2ccccc2)C1 | 8.37 | 7.38 | 4.43
Cn1c(=O)n(C)c2cc(CNCCNc3ccnc4cc(Cl)ccc34)ccc21 | 2.25 | 3.88 | 0.4
CC(C)Nc1nc(NCCc2c[nH]cn2)nc(Nc2ccc(Oc3ccccc3)cc2)n1 | 2.08 | 2.71 | -1.98
COc1cc(Cc2cnc(N)nc2N)ccc1OCc1ccc(-c2csnn2)cc1 | 9.75 | 9.64 | 11.7
CC[C@H](C)CNC(=O)c1cncc(-c2ccc(CNCC3CNCCCO3)cc2)c1 (some centres not stated) | -1.56 | -2.12 | -0.99
O=C(Nc1cccc(CN2CCCN(Cc3cccc(Cl)c3)CC2)c1)c1ccc(Br)cc1 | 7.66 | 7.39 | 9.96
c1ccc2c(c1)CN(CC1CC1)CC1(CCN(Cc3c[nH]c4cnccc34)CC1)O2 | -0.99 | 0.39 | 0.54
Cn1cc(CCNc2ccnc(N3CCC(c4ncc[nH]4)CC3)n2)c2ccccc21 | -2.77 | -1.57 | -2.28
Cc1c(C)c2c(c(C)c1O)CC[C@@](C)(C(=O)N1CCC(CCN3CCC(c4c[nH]c5ccccc45)CC3)CC1)O2 | 7.87 | 7 | 4.66
C[C@@H](Oc1cc(-n2cnc3ccc(NC(=O)NC(C)(C)C)cc32)sc1C(N)=O)c1ccccc1Cl | 4.54 | 3.45 | 2.98
COc1ccc(-c2cc3nc4c(c(NCCCn5ccnc5)n3n2)CCCC4)cc1 | 1.31 | 1.92 | 2.25
CN1CCN(c2cc(-c3ccncc3)nc(-c3cccnc3)n2)CC1 | 5.17 | 3.27 | 3
CCCCCCCCNc1c2ccc(Cl)cc2nc2ccc(OC)cc12 | 7.33 | 7.51 | 5.8
